In PMC10954555:

Target: Probable ATP-dependent RNA helicase DDX23 (UniProt Q9BUQ8)
Assay: cross-link between two proteins; cross-linking mass spectrometry; other

Probable ATP-dependent RNA helicase DDX23, sequence (Q9BUQ8 whole entry): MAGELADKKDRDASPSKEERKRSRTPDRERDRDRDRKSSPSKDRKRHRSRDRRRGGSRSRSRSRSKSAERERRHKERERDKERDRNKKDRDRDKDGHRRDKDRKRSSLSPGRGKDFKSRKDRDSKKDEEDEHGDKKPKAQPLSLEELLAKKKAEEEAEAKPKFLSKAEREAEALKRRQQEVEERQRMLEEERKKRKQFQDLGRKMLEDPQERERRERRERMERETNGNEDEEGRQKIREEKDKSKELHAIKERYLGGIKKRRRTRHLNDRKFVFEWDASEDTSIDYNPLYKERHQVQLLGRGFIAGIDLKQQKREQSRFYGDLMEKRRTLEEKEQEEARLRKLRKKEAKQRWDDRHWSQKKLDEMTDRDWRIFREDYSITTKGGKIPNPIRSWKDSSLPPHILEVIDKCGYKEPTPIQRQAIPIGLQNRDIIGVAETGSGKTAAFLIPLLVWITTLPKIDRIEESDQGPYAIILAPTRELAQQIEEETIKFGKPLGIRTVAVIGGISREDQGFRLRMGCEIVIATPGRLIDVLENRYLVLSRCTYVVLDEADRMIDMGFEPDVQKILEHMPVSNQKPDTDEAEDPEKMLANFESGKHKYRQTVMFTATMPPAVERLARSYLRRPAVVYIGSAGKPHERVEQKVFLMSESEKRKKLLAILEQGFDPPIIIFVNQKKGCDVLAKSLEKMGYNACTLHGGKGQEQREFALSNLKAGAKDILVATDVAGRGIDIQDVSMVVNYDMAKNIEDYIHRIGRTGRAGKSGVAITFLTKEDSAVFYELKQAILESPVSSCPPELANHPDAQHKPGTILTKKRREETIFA

Listed as a hit, yes:
U4/U6.U5 tri-snRNP-associated protein 1, O43290
Pre-mRNA-processing factor 6, O94906
116 kDa U5 small nuclear ribonucleoprotein component, Q15029
U5 small nuclear ribonucleoprotein 200 kDa helicase, O75643
